Holding throughout (assay): NCI-60 one-dose screen, 48 h (100 = growth as untreated, 0 = no growth, -100 = all killed)
Conditions in all cases: 10 µM unless noted

The test system of assay [1] is NCI-H23 lung.
Assay [2] relates to NCI-H226 lung.
Assay [3] concerns NCI-H322M lung.
In assay [4] the test system is HOP-62 NSCLC.
Assay [5] has as its system NCI-H460 lung.
Assay [6] relates to HOP-92 NSCLC.
The test system of assay [7] is NCI-H522 lung.
Assay [8] deals with A549/ATCC NSCLC.
In assay [9] the test system is 786-0 renal.
In assay [10] the test system is COLO 205 colon.
Assay [11] relates to DU-145 prostate.
The test system of assay [12] is MALME-3M melanoma.
The test system of assay [13] is MDA-MB-231 breast.
Assay [14] concerns RXF 393 renal.
Assay [15] deals with SF-268 CNS.
Assay [16] relates to SF-295 CNS.
The subject of assay [17] is SF-539 CNS.
Assay [18] relates to UACC-257 melanoma.
Assay [19] has as its system M14 melanoma.
The test system of assay [20] is K-562 leukemia.

About 83,000 compounds went through this panel and 20% of them were active in at least one assay; those are over-represented in the sample as a whole.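 Each cell line was grown in a 96-well plate and treated with one concentration of compound for 48 hours. Values below 10 were considered active.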 A number with no mark means an inactive call. Calls of active or inactive are those of the source.

In the case of `CCCOC(=O)c1ccc([N+](=O)[O-])o1`, the growth in [1] is 108%; in [2], 109%; in [3] it was 108%; in [4], 114%; in assay [5], 91.4%; in assay [6] it was 109%. The growth in [7] is 85.4%; in assay [8], 101%; in assay [9] it was 108%; in assay [10], 120%; in assay [11], 118%; in assay [12], 116%. In addition, the growth was 103% in [13]; 109% in [14]; 100% in assay [15]; 120% in assay [16]; 93.8% in [17]; 110% in assay [18]. Besides, in assay [19], the growth is 98.8%.

Turning to `COc1ccccc1S(=O)(=O)Nc1ccc2c3c(cc(-c4cnn(C5CC5)c4)nc13)C(=O)N2C`, the growth is 67.5% in assay [1]; 79.7% in assay [2]; 70.7% in assay [3]; 50.7% in assay [4]; 66.7% in assay [5]; 40.7% in assay [6]. Also, the growth was 64.6% in [7]; 66.4% in assay [8]; 68.2% in [9]; 39.2% in assay [10]; 85.1% in assay [11]; 63.9% in [12]. For the same compound, the growth was 52.8% in assay [13]; 89.8% in assay [14]; 84.3% in [15]; 53.7% in assay [16]; 60.8% in assay [17]; 66.2% in assay [18]. For the same compound, in assay [19], the growth was 61.1%.

Turning to `C=CCn1c(SCC(=O)Nc2ccc(C(=O)/C=C/c3cc(OC)c(OC)c(OC)c3)cc2)nnc1-c1ccc(OC)cc1`, the growth in [1] is 22.2%; in [2], -36.5% (active); in assay [3], 17.3%; in assay [4] it was -32.5% (active); in assay [5] it was 0.762% (active); in assay [6], 21.3%. In addition, the growth is -16.8% (active) in assay [7]; 4.04% (active) in assay [8]; -30.8% (active) in [9]; -7.79% (active) in assay [10]; 5.32% (active) in assay [11]; 46.1% in assay [12]. The growth in [13] is 13.8%; in assay [14], -81.6% (active); in assay [15], 5.5% (active); in [16] it was -21.4% (active); in [17], -17.6% (active); in [18] it was 13.6%. Further, the growth in [19] is 6.88% (active).

Consider `CC(=O)c1cc2c(c(O)c1C)C(=O)C(=O)c1c(O)cccc1-2`, for which the growth in assay [1] was -15.3% (active); in assay [2], -69.7% (active); in assay [3], -83.6% (active); in assay [4], -78.5% (active); in assay [5], -57.6% (active); in assay [6] it was -43.9% (active). Moreover, the growth in assay [7] was -62.4% (active); in assay [8] it was -66.8% (active); in assay [9] it was -78.6% (active); in [10] it was -75.4% (active); in assay [11], -94.8% (active); in assay [12], -83.1% (active). Moreover, the growth in assay [13] is -79.3% (active); in [14], -90.2% (active); in assay [15] it was -45.8% (active); in [16] it was -82.5% (active); in assay [17] it was -98.3% (active); in [18], -95.7% (active). Also, the growth in [19] is -87.7% (active).

For the compound `CCCCOc1c(N)cc(Cl)cc1C(=O)OCCN(CC)CC`, the growth was 104% in assay [1]; 94.1% in assay [2]; 86% in assay [3]; 91.8% in assay [4]; 108% in assay [5]; 89.6% in assay [6]. Moreover, the growth in assay [7] was 53.1%; in assay [8] it was 86.5%; in assay [9], 92.8%; in assay [11], 116%; in assay [20] it was 83.9%; in assay [12], 102%. The growth in assay [13] is 101%; in [14], 125%; in assay [15] it was 98.6%; in assay [16], 101%; in assay [17] it was 104%; in [18], 78.3%. In assay [19], the growth was 107%.

Take `C=C1C(=O)O[C@H]2[C@H]1CC/C(COC(=O)c1ccc(Br)cc1)=C\CC[C@@]1(C)O[C@@H]21`: the growth in assay [1] was 32.6%; in [2], -55.8% (active); in assay [3], 60.5%; in assay [4] it was 25.8%; in assay [5], 25.7%; in assay [6], -73% (active). Moreover, the growth is -78.1% (active) in assay [7]; 16.2% in assay [8]; -61% (active) in [9]; -67.2% (active) in assay [10]; -33.7% (active) in assay [11]; -54.1% (active) in [12]. In addition, the growth in assay [13] was -56% (active); in assay [14], -86% (active); in [15], 24.6%; in assay [16] it was 63.7%; in assay [17], -76.3% (active); in assay [18], 50.3%. Besides, the growth in [19] is -22.8% (active).

For `O=[N+]([O-])c1ccc(NS(=O)(=O)c2cc(Cl)ccc2Cl)c2ccccc12`, the growth is 32.5% in assay [1]; 65.7% in assay [2]; 68.4% in assay [3]; 65.7% in assay [4]; 46.6% in assay [5]; 8.11% (active) in [6]. Further, the growth was 10.1% in [7]; 89.5% in assay [8]; 62.9% in assay [9]; 73% in assay [11]; 43.2% in assay [12]; 71% in [13]. Also, the growth in [14] was 42.6%; in [15], 47.9%; in assay [16] it was 37.7%; in [17], 44.9%; in [18], 33.7%; in [19], 45.4%.

With `CC(CCC(=O)O)[C@H]1CCC2C3C(=O)C[C@@H]4CC(=O)CC[C@]4(C)C3CC(=O)[C@@]21C` (stereo partly specified), the growth was 101% in [1]; 103% in assay [2]; 111% in assay [3]; 112% in assay [4]; 107% in [5]; 96.2% in assay [6]. For the same compound, the growth was 117% in assay [7]; 98.7% in assay [8]; 106% in assay [9]; 114% in [11]; 94.2% in assay [20]; 97.5% in assay [12]. In addition, the growth in assay [13] was 90.7%; in assay [14] it was 110%; in assay [15], 110%; in assay [16] it was 92.9%; in [17], 111%; in assay [18], 112%. Further, in assay [19], the growth was 110%.

(Values after PubChem BioAssay (NCI).)
